Data as given in PubChem BioAssay (NCATS).
“And” between values parts separate entries of the source, which are not always exact repeats. Equal values may be shown once. Inconclusive results are not listed. Entries that show only a call come without a potency. A structure can be active in one record and inactive in another. The source made the active and inactive calls. Unless noted, calls follow the shape of the dose curve; as a rule, active = well fitted curve in the direction sought with a large enough effect; inconclusive = small, poorly fitted or top-dose-only effect, or another doubt; inactive = no such curve, though single readings can be large; an effect the other way counts as inactive or inconclusive.

Tests used:
[1] = MultiTox-Fluor Cytotoxicity Assay - LYMP1-001 - Live Cells (AID 947); settings: LYMP1-001 lymphoblastoid cells, live-cell protease fluorescence viability; series mostly up to 92.2 µM; also: potency is read from the fitted curve at half-maximal effect
[2] = Cell Viability - LYMP1-002 - Assay at 16 hr (AID 948); settings: LYMP1-002 lymphoblastoid cell viability; series mostly up to 92.2 µM; also: potency is read from the fitted curve at half-maximal effect
Method in brief: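 LYMP1-002 human lymphoblastoid cells, 2500/well; 5 hr 37 C; cpd 16 hr 37 C; CellTiter-Glo 30 min RT; luminescence (ATP). Concentration-response, Hill-fit AC50. Pos ctrl tetraoctylammonium bromide.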

[3] = MultiTox-Fluor Cytotoxicity Assay - LYMP1-002 - Live Cells (AID 955); settings: LYMP1-002 lymphoblastoid live-cell protease fluorescence viability; series mostly up to 46.1 µM;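 also: cells exposed to compound for 16 hours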; also: potency is read from the fitted curve at half-maximal effect
Method in brief: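 Cells were seeded at 2500 per well and incubated 5 hr. Compounds were then added for 16 hr at 37 C, followed by MultiTox-Fluor reagent for 60 min at room temperature and fluorescence reading of viable-cell protease signal.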

[4] = MultiTox-Fluor Cytotoxicity Assay - LYMP1-003 - Dead Cells (AID 961); settings: LYMP1-003 lymphoblastoid cells, dead-cell protease fluorescence; series mostly up to 92.2 µM;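 also: cells exposed to compound for 16 h at 37 °C; nearly all actives have a fitted effect of over 70% in size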; also: potency is read from the fitted curve at half-maximal effect
Method in brief: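 Human lymphoblastoid LYMP1-003 cells (2500/well) were treated with compounds for 16 hr at 37 C in complete medium. Dead-cell protease release was read by bis-AAF-R110 fluorescence (Ex/Em 485/520). AC50 came from Hill fits, normalized to DMSO and 15 uM tetraoctylammonium bromide.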

[5] = MultiTox-Fluor Cytotoxicity Assay - LYMP1-003 - Live Cells (AID 962); settings: LYMP1-003 lymphoblastoid cells, MultiTox-Fluor live-cell protease fluorescence; series mostly up to 92.2 µM;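 also: cells exposed to compound for 16 hours at 37 °C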; also: potency is read from the fitted curve at half-maximal effect
Method in brief: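 Acute cytotoxicity is scored as a drop in live-cell protease activity in human lymphoblastoid LYMP1-003 cells after 16 hr compound exposure at 37 C. AC50 values come from Hill-equation modelling of concentration-response data.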

[6] = Cell Viability - LYMP1-003 - Assay at 24 hr (AID 963); settings: LYMP1-003 lymphoblastoid cell viability; series mostly up to 92.2 µM; also: potency is read from the fitted curve at half-maximal effect
Method in brief: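 Cytotoxicity is scored as a concentration-dependent fall in ATP-linked luciferase signal in human lymphoblastoid LYMP1-003 cells treated 24 hr at 37 C in complete culture medium.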

[7] = molecular target: Pyruvate kinase PKM (Homo sapiens) (UniProt P14618); assay: qHTS Assay for Activators of Human Muscle Pyruvate Kinase (AID 954; active = well fitted curve in the direction sought with a large enough effect, not every such curve was filed as active); settings: purified human muscle pyruvate kinase, luciferase-coupled luminescence, 1 h; series mostly up to 57.5 µM
Method in brief: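 A coupled luminescent readout tracked ATP made from ADP by purified PKM2. Final conditions included 0.1 nM enzyme, PEP and ADP at 0.5 and 0.1 mM, pH 7.2 imidazole buffer with BSA, and a one-hour room-temperature reaction.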

[8] = molecular target: Alpha-galactosidase (Coffea arabica) (UniProt Q42656); assay: Counterscreen for Glucocerebrosidase Inhibitors: qHTS Assay for Coffee Bean alpha-Galactosidase at pH 4.5 (AID 957); settings: purified coffee bean alpha-galactosidase, fluorogenic substrate; series mostly up to 76.9 µM
Method in brief: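 Enzyme is added first (2 nM final), then compounds titrated from 0.7 nM to 77 uM, then 80 uM 4-methylumbelliferyl alpha-D-galactopyranoside; after 20 min at room temperature a pH 10 NaOH/glycine stop precedes fluorescence reading at 365/440 nm.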

Sequence of Alpha-galactosidase (Coffea arabica) (Q42656 whole entry, looked up): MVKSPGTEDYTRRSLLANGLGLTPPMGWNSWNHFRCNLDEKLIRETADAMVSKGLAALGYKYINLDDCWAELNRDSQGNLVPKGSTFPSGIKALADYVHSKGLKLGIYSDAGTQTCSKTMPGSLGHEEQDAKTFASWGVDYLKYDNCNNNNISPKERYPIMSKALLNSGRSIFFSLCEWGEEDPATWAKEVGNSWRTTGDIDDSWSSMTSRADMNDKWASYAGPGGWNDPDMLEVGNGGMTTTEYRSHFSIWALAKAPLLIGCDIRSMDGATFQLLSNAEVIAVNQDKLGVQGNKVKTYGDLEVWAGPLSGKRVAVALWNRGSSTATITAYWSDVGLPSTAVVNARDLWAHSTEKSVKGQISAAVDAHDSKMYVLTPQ
Sequence of Pyruvate kinase PKM (Homo sapiens) (P14618 whole entry, looked up): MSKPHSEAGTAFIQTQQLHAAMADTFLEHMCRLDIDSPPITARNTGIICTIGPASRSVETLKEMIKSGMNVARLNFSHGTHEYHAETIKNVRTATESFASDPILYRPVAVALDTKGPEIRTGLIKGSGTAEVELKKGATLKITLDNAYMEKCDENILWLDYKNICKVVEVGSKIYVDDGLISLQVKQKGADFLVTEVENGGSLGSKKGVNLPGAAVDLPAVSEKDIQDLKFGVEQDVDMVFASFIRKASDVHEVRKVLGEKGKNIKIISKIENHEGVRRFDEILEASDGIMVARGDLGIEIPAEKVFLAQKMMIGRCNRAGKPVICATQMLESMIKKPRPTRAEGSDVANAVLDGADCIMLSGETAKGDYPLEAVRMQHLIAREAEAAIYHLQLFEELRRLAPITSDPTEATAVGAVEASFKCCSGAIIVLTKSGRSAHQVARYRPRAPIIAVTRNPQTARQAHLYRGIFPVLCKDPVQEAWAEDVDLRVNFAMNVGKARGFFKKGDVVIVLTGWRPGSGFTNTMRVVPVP

Compound	Potency [1]	Potency [2]	Potency [3]	Potency [4]	Potency [5]	Potency [6]	outcome [7]	outcome [8]
[O]=[Cd]	inactive	inactive	inactive	inactive	inactive	inactive		
C[C@H]1CCC[C@H](O)CCCCCc2cc(O)cc(O)c2C(=O)O1	inactive	inactive	inactive	inactive	inactive	inactive		
O=C1C2CC=CCC2C(=O)N1SC(Cl)(Cl)Cl (centres undefined)	12.6 µM (active)	7.94 µM (active) and 10 µM (active)	6.31 µM (active) and 5.01 µM (active)	10 µM (active) and 7.94 µM (active)	12.6 µM (active) and 10 µM (active)	12.6 µM (active)		
CCOC(=O)c1ccccc1C(=O)OCC	inactive	inactive	inactive	inactive	inactive	inactive		
ClC(Cl)(Cl)Cl	inactive	inactive	inactive	inactive	inactive	inactive		
O=C1CCO1	inactive	inactive	inactive	inactive	inactive	inactive		
[O]=[Cr](=[O])([OH])[O][Cr](=[O])(=[O])[OH]	inactive	inactive	inactive	inactive	inactive	inactive and 39.8 µM (active)		
O=[N+]([O-])c1ccccc1	inactive	inactive	inactive	inactive	inactive	inactive		
O=C/C=C/c1ccccc1	inactive	inactive	inactive	inactive	inactive	inactive		
CC(C)(C)c1cc(O)ccc1O	inactive	inactive	inactive	inactive	inactive	inactive		
NNC(N)=O	inactive	inactive	inactive	inactive	inactive	inactive	inactive	inactive
ClC=C(Cl)Cl	inactive	inactive	inactive	inactive	inactive	inactive		
O=[N+]([O-])c1ccc(F)c([N+](=O)[O-])c1	inactive	inactive	inactive	inactive	inactive	inactive		
C[C@H]1CC[C@@H]2[C@@H](C)[C@H]3[C@H](C[C@H]4[C@@H]5CC=C6CC(O[C@@H]7O[C@H](CO)[C@H](O)[C@H](O[C@@H]8O[C@H](CO)[C@@H](O)[C@H](O)[C@H]8O)[C@H]7O[C@H]7O[C@@H](C)[C@H](O)[C@@H](O)[C@H]7O)CC[C@]6(C)[C@H]5CC[C@]34C)N2C1 (some centres undefined)	31.6 µM (active)	31.6 µM (active)	12.6 µM (active)	20 µM (active)	25.1 µM (active)	20 µM (active)		
Oc1cc(Cl)c(Cl)cc1Cl	inactive	inactive	inactive	inactive	inactive	inactive		
Clc1ccccc1Cl	inactive	inactive	inactive	inactive	inactive	inactive		
C[C@]12CCC(=O)C[C@@H]1CC[C@@H]1[C@@H]2CC[C@]2(C)[C@@H](O)CC[C@@H]12	inactive	inactive	inactive	inactive	inactive	inactive		
ClCC1CO1 (centres undefined)		inactive	inactive	inactive	inactive	inactive		
